The values that follow come from PubChem BioAssay AID2653 (National Center for Advancing Translational Sciences (NCATS), 2010).

Results filed as inconclusive are left out. Calls of active or inactive are those of the source. Calls follow the shape of the dose curve; as a rule, active = well fitted curve in the direction sought with a large enough effect; inconclusive = small, poorly fitted or top-dose-only effect, or another doubt; inactive = no such curve, though single readings can be large or run the other way.

A short description of this assay: Secondary Assay for Activators of Human Pyruvate Kinase M2 isoform - Cell Titer Glo Cytotoxicity for Probe SAR. Also: % of control where 0% means no effect. The note with it: HeLa viability, CellTiter-Glo ATP luminescence, 24 h; series mostly up to 58.2 µM; activity change, negative = cytotoxicity: at the top concentration. In a few lines: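 Cytotoxicity read as ATP content (CellTiter-Glo luminescence) in HeLa cells after 24 h compound exposure at 37 C, following 24 h pre-plating at 500 cells/well; doxorubicin as control.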
A general note: ATP-based viability assays read luminescence as a measure of living cells.
For the compound `Cc1c(Cl)cccc1NS(=O)(=O)c1cc2c(cc1F)NC(=O)CC2`, the “activity change, negative = cytotoxicity” value was -12.4% (inactive).
Take `COc1cc(F)c(S(=O)(=O)N2CCCN(S(=O)(=O)c3cccc(N)c3)CC2)c(F)c1`: the “activity change, negative = cytotoxicity” value is -9.41% (inactive).
On to `O=C1c2ccccc2C(=O)N1c1noc2ccccc12`, for which the “activity change, negative = cytotoxicity” value is -26.9% (inactive).
Under `O=C1CCc2cc(S(=O)(=O)Nc3cccc(B(O)O)c3)ccc2N1` stands -11.5% (inactive).
With `Cc1cc(C)n2c(Nc3ccccc3)c(-c3ccc(C)o3)nc2n1`, the “activity change, negative = cytotoxicity” value is -18% (inactive).
Consider `O=C1c2ccccc2C(=O)N1c1ccncc1`, for which the “activity change, negative = cytotoxicity” value is -39.8% (inactive).
As to `Cc1ccc(NS(=O)(=O)c2cc3c(cc2C)NC(=O)CO3)cc1C`, the “activity change, negative = cytotoxicity” value was -0.698% (inactive).
As to `Cc1ccc(N(C)S(=O)(=O)c2ccc3c(c2)CCC(=O)N3)cc1C`, the “activity change, negative = cytotoxicity” value was -13.9% (inactive).
Under `O=C1c2ccccc2C(=O)N1c1ccc(O)cc1` stands -5.26% (inactive); under `CN(C)c1cccc(S(=O)(=O)N2CCN(S(=O)(=O)c3ccc4c(c3)OCCO4)CC2)c1`, -1.98% (inactive); under `Cc1ccc(NS(=O)(=O)c2cccc(F)c2)cc1C`, -3.4% (inactive).
For the compound `O=C1c2ccccc2C(=O)N1c1cccc2cccnc12`, the “activity change, negative = cytotoxicity” value is -23.4% (inactive).
Under `Cc1cc(NS(=O)(=O)c2ccc3c(c2)CCC(=O)N3)ccc1Cl` stands -4.72% (inactive); under `Cc1ccccc1Nc1c(-c2ccccc2)nc2cccc(C)n12`, -16.5% (inactive).
The result for `COc1cccc(N2C(=O)c3ccccc3C2=O)n1` reads -1.67% (inactive); that for `Cc1ccc(NS(=O)(=O)c2ccc3c(c2)n(C)c(=O)n3C)cc1C`, -15.9% (inactive).
The result for `Cc1ccccc1OC1=NS(=O)(=O)c2ccccc21` reads 2.36% (inactive); that for `Cc1ccc(-c2nc3ccc(Cl)cn3c2Nc2ccccc2)o1`, -21% (inactive); that for `Cc1ccc(NS(=O)(=O)c2ccc3c(c2)CCCC(=O)N3)cc1C`, -1.83% (inactive).
In the case of `Cc1ccc(N2C(=O)c3ccccc3C2=O)c(C)c1`, the “activity change, negative = cytotoxicity” value is -18.8% (inactive).
The result for `CNc1cccc(S(=O)(=O)N2CCCN(S(=O)(=O)c3ccc4c(c3)OCCO4)CC2)c1` reads -19.6% (inactive); that for `CC(C)Nc1cccc(S(=O)(=O)N2CCCN(S(=O)(=O)c3ccc4c(c3)OCCO4)CC2)c1`, -20.5% (inactive); that for `O=C1CCc2cc(S(=O)(=O)Nc3ccc4c(c3)OCCO4)ccc2N1`, -28.2% (inactive).
Under `Cc1ccc(NS(=O)(=O)c2cccc(Cl)c2)cc1C` stands 1.83% (inactive); under `O=C1CCc2cc(S(=O)(=O)Nc3cccc(-c4ccccc4)c3)ccc2N1`, -25.3% (inactive).
With `Cc1ccc(NS(=O)(=O)c2cccc(C(=O)O)c2)cc1C`, the “activity change, negative = cytotoxicity” value is 22% (inactive).
The result for `O=C1c2ccccc2C(=O)N1C1CCCCC1` reads -17.4% (inactive); that for `CCCCN1C(=O)c2ccccc2C1=O`, 10.9% (inactive); that for `Cc1ccc2nc(-c3ccc(C)o3)c(NC3CCCC3)n2c1`, -16.7% (inactive).
The result for `Cc1ccc(NS(=O)(=O)c2cc3c(cc2-c2ccco2)NC(=O)CO3)cc1C` reads -15.8% (inactive).
For the compound `O=C1CCc2cc(Cl)c(S(=O)(=O)Nc3ccc(Cl)c(Cl)c3)cc2N1`, the “activity change, negative = cytotoxicity” value was -23.4% (inactive).
As to `CCNc1cccc(S(=O)(=O)N2CCCN(S(=O)(=O)c3ccc4c(c3)OCCO4)CC2)c1`, the “activity change, negative = cytotoxicity” value is -20.9% (inactive).
